The values below come from PubChem BioAssay (EPA / NIEHS).

The nature of test [1]: ATG_CRE_CIS: Attagene CIS-FACTORIAL HepG2 Assay for human cAMP Responsive Element (CRE) binding protein 3 (AID 2282926). The settings on record: HepG2 CRE cis-reporter, Attagene multiplexed mRNA; actives raise or lower the signal. In a few lines: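 Transfected HepG2 were treated for 24 hours, then RNA was extracted and reporter cDNA amplified with sequence-specific primers. Labelled fragments were separated by capillary electrophoresis, and the CRE signal was fitted bidirectionally with DMSO as baseline.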

In test [2] the target is CCAAT/enhancer-binding protein beta (Homo sapiens) (UniProt P17676). Briefly: ATG_C_EBP_CIS: Attagene CIS-FACTORIAL HepG2 Assay for human CCAAT/Enhancer Binding Protein (C/EBP) beta (AID 2282927). The settings on record: HepG2 Attagene cis-factorial transcription factor reporter; actives raise or lower the signal. In a few lines: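 RT-PCR/capillary electrophoresis fluorescence of reporter mRNA, 24 h post-dose, in HepG2 cells carrying transfected cis-promoter reporter units. Bidirectional curve fitting against DMSO baseline captures gain or loss of signal.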
CCAAT/enhancer-binding protein beta (Homo sapiens), sequence (P17676 whole entry, looked up): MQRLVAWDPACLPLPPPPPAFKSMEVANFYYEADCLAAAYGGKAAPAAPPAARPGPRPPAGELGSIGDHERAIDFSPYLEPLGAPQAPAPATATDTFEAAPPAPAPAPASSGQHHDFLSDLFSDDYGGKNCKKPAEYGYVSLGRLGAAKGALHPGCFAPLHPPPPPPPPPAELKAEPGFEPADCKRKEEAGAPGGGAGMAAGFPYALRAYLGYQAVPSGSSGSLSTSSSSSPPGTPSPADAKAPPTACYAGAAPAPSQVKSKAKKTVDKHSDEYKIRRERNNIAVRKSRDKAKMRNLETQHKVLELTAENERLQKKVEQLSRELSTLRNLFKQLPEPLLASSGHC

Test [3] can be described thus: ATG_CMV_CIS: Attagene CIS-FACTORIAL HepG2 Assay for human CMV (Internal Marker) (AID 2282928).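 Note: endpoint acts as a background internal control marker rather than a target.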 The note with it: HepG2 CMV promoter reporter, transcription factor profiling; actives raise or lower the signal. The essentials: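 CMV internal-marker background readout in transiently transfected HepG2 cells bearing cis-regulated reporter units. Reporter mRNA is measured 24 h after dosing by RT-PCR and capillary electrophoresis, with bidirectional fitting against DMSO.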

The nature of test [4]: ATG_DR4_LXR_CIS: Attagene CIS-FACTORIAL HepG2 Assay for human Liver X Receptor (LXR), DR4 submotif (AID 2282929). The note with it: HepG2 Attagene DR4 cis-reporter, mRNA transcription; actives raise or lower the signal. In a few lines: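 Transiently transfected HepG2 liver cells; cis-regulated reporters; 24 h dosing. RT-PCR plus CE read-out of reporter mRNA. DMSO baseline, bidirectional curve fitting.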

Test [5] has as its target Aryl hydrocarbon receptor (Homo sapiens) (UniProt P35869). Nature of the test: ATG_Ahr_CIS: Attagene CIS-FACTORIAL HepG2 Assay for human Aryl Hydrocarbon Receptor (Ahr) (AID 2282930). The settings on record: HepG2 AhR cis-factorial reporter transcription; actives raise or lower the signal. In a few lines:
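HepG2 cells transiently transfected with cis-element-driven multiplexed reporter transcription units; endogenous transcription factor activity measured as reporter mRNA 24 h after dosing. RT-PCR, 6-FAM labelling, HpaI digestion, capillary electrophoresis; bidirectional fitting versus DMSO baseline.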

Test [6] is described as follows: ATG_AP_1_CIS: Attagene CIS-FACTORIAL HepG2 Assay for human Activator Protein 1 (AP-1) (AID 2282931). The settings on record: HepG2 Attagene cis-factorial AP-1 reporter mRNA; actives raise or lower the signal. The essentials:
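We transfected HepG2 cells transiently with a set of cis-regulated reporter transcription units, dosed them for 24 h, and quantified reporter mRNA via RT-PCR and capillary electrophoresis, scoring gain or loss of signal relative to DMSO.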

The nature of test [7]: ATG_AP_2_CIS: Attagene CIS-FACTORIAL HepG2 Assay for human Activator Protein 2 (AP-2) (AID 2282932). The settings on record: HepG2 AP-2 cis-reporter, Attagene transcription factor profiling; actives raise or lower the signal. The essentials: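 HepG2 cells were transiently transfected with multiple cis-promoter reporter transcription units and dosed for 24 h. Reporter mRNA was measured by RT-PCR with capillary electrophoresis fluorescence; bidirectional fits relative to DMSO baseline.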

Test [8] can be described thus: ATG_BRE_CIS: Attagene CIS-FACTORIAL HepG2 Assay for human Bone Morphogenetic Protein (BMP) Response Element (BRE) (AID 2282933). The note with it: HepG2 BMP response element reporter, Attagene transcription factor profiling; actives raise or lower the signal. In a few lines: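 HepG2 cells transiently transfected with multiplexed cis-element reporter units were dosed with chemical for 24 h. Reporter mRNA was measured by RT-PCR with fluorescent labelling, HpaI digestion and capillary electrophoresis; bidirectional fitting relative to DMSO.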

In test [9] the target is Transcription factor E2F1 (Homo sapiens) (UniProt Q01094). Nature of the test: ATG_E2F_CIS: Attagene CIS-FACTORIAL HepG2 Assay for human E2F Transcription Factor 1 (AID 2282935). The settings on record: HepG2 Attagene cis-reporter, E2F reporter RNA transcripts; actives raise or lower the signal. The essentials: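 HepG2 cells transiently transfected with multiplexed cis-element reporter units, dosed for 24 h. Reporter mRNA measured by RT-PCR, 6-FAM primer-extension labeling, HpaI digestion and capillary electrophoresis; bidirectional fit versus DMSO baseline.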
Transcription factor E2F1 (Homo sapiens), sequence (Q01094 whole entry, looked up): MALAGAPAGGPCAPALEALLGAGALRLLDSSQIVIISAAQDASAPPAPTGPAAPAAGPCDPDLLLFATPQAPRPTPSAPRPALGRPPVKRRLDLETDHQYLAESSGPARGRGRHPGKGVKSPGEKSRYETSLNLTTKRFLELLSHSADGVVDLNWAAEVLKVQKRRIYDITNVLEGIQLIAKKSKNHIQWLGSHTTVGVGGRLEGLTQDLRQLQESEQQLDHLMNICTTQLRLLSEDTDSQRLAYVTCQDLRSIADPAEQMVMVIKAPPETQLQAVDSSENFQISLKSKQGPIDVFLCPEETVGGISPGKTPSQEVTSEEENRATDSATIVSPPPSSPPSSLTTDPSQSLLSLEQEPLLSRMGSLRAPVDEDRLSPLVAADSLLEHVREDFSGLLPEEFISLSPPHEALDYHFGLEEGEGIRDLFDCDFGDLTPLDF

The nature of test [10]: ATG_E_Box_CIS: Attagene CIS-FACTORIAL HepG2 Assay for human Enhancer Box (E-box) (AID 2282936). The settings on record: HepG2 E-box cis-reporter transcription, actives raise or lower the signal. In a few lines: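 HepG2 cells transiently transfected with multiplexed cis-element reporter units sensing endogenous transcription factor activity; 24 h compound exposure. Reporter mRNA measured by RT-PCR, 6-FAM primer extension, HpaI digestion and capillary electrophoresis; bidirectional fit versus DMSO.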

A short description of test [11]: ATG_M_61_CIS: Attagene CIS-FACTORIAL HepG2 Assay for M61 Transcription Factor (Internal Marker) (AID 2282937). The note with it: HepG2 Attagene CIS-FACTORIAL M61 internal marker reporter; actives raise or lower the signal. The essentials: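 Multiplexed reporter mRNA assay, HepG2 human hepatoma cells, 24 h treatment. Signal: FAM-labelled, HpaI-digested RT-PCR fragments by CE. Fit: bidirectional, baseline DMSO.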

Test [12] can be described thus: ATG_EGR_CIS: Attagene CIS-FACTORIAL HepG2 Assay for human Early Growth Response 1 (EGR1) (AID 2282938). The settings on record: HepG2 Attagene CIS-FACTORIAL EGR reporter mRNA; actives raise or lower the signal. The essentials: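 Multiplexed cis-reporter system in human hepatoma HepG2 cells, transiently transfected. Cells are dosed for 24 h; reporter transcripts are amplified, fluorescently tagged and sized by capillary electrophoresis, with DMSO as negative control.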

The nature of test [13]: ATG_M_19_CIS: Attagene CIS-FACTORIAL HepG2 Assay for M19 Transcription Factor (Internal Marker) (AID 2282939). The settings on record: HepG2 Attagene CIS-FACTORIAL M19 internal marker reporter; actives raise or lower the signal. The essentials: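 HepG2 cells transiently transfected with cis-regulated multiple reporter transcription units were dosed for 24 h; reporter mRNA was quantified by RT-PCR, 6-FAM primer-extension labelling, HpaI digestion and capillary electrophoresis, with bidirectional fitting against DMSO baseline.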

Test [14] is described as follows: ATG_Ets_CIS: Attagene CIS-FACTORIAL HepG2 Assay for human Erythroblast Transformation Specific (ETS) (AID 2282941). The note with it: HepG2 ETS cis-reporter transcription, actives raise or lower the signal. In a few lines: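 HepG2 cells transfected with multiple cis-regulated reporter units measuring endogenous ETS-driven transcription, 24 h after dosing. Reporter mRNA quantified by RT-PCR with capillary electrophoresis; bidirectional fit relative to DMSO.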

Test [15] deals with Hepatocyte nuclear factor 3-beta (Homo sapiens) (UniProt Q9Y261). Briefly: ATG_FoxA2_CIS: Attagene CIS-FACTORIAL HepG2 Assay for human Forkhead box A2 (FOXA2) (AID 2282942). The note with it: HepG2 cis-reporter transcription factor activity, 24 h; actives raise or lower the signal. The essentials: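 Multiplexed cis-element reporter assay in transiently transfected HepG2. Twenty-four hours post-dosing, RNA was reverse-transcribed, amplified, FAM-labelled, HpaI-digested and separated by CE. Activity gain or loss relative to DMSO.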
Hepatocyte nuclear factor 3-beta (Homo sapiens), sequence (Q9Y261 whole entry, looked up): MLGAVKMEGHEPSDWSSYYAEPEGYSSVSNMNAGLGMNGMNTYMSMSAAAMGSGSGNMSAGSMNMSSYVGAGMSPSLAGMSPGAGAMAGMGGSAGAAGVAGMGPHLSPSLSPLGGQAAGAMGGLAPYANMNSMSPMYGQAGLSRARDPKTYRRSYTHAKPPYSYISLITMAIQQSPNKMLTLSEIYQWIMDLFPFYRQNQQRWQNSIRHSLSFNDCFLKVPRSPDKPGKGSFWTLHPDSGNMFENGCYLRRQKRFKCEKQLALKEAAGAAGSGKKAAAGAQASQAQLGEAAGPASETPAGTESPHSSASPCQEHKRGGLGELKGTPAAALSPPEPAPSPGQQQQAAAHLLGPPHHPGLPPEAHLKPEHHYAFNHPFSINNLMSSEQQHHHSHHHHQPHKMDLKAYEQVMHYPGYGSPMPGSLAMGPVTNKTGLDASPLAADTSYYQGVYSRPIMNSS

Test [16] in a line: ATG_FoxO_CIS: Attagene CIS-FACTORIAL HepG2 Assay for human Forkhead box O (FoxO) (AID 2282943). The note with it: HepG2 Attagene cis-reporter, FoxO element, mRNA; actives raise or lower the signal. The essentials:
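HepG2 cells transiently transfected with cis-promoter-driven multiple reporter transcription units; 24 h after chemical dosing, reporter mRNA quantified by RT-PCR, fluorescent primer extension, HpaI digestion and capillary electrophoresis. Bidirectional fitting versus DMSO baseline.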

Test [17] can be described thus: ATG_GATA_CIS: Attagene CIS-FACTORIAL HepG2 Assay for human GATA Binding Protein (AID 2282944). The settings on record: HepG2 GATA cis-element reporter, Attagene multiplex mRNA; actives raise or lower the signal. In a few lines:
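HepG2 cells transiently transfected with multiplexed cis-element reporter units reflecting endogenous transcription factor activity; reporter mRNA measured after 24 h dosing by RT-PCR, 6-FAM labeling, HpaI digestion and capillary electrophoresis. Bidirectional fitting versus DMSO baseline.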

Test [18] in a line: ATG_GLI_CIS: Attagene CIS-FACTORIAL HepG2 Assay for human Zinc Finger Protein GLI1 (AID 2282945). The note with it: HepG2, Attagene cis-factorial reporter mRNA, GLI element; actives raise or lower the signal. In a few lines: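 HepG2 cells transiently transfected with cis-promoter multiplexed reporter units report endogenous transcription factor activity. After 24 h chemical exposure, reporter mRNA was quantified by RT-PCR, 6-FAM labelling, HpaI digestion and capillary electrophoresis, with bidirectional fitting against DMSO.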

In test [19] the target is Bile acid receptor (Homo sapiens) (UniProt Q96RI1). Nature of the test: ATG_IR1_CIS: Attagene CIS-FACTORIAL HepG2 Assay for human Nuclear Receptor Subfamily 1 Group H Member 4 (NR1H4), IR1 submotif (AID 2282946). The note with it: IR1 reporter transcription, actives raise or lower the signal. In a few lines: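 Transient MRTU transfection, HepG2; 24 h dosing; RNA → RT-PCR → 6-FAM primer extension → HpaI digest → capillary electrophoresis fluorescence. Gain/loss of signal fitted relative to DMSO.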
Bile acid receptor (Homo sapiens), sequence (Q96RI1 whole entry, looked up): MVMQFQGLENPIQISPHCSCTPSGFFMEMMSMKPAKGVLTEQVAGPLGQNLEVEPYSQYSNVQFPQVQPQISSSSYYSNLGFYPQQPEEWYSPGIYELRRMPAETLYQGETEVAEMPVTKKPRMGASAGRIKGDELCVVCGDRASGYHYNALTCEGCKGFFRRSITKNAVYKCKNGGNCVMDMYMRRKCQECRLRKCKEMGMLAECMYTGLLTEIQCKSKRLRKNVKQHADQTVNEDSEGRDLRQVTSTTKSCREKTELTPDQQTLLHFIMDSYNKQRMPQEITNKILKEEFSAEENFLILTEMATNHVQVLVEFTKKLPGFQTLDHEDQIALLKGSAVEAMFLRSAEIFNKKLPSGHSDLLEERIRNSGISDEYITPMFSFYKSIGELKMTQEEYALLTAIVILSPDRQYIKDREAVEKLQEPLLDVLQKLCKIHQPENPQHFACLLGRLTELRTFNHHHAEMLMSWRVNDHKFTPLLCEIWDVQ

Calls of active or inactive are those of the source. Rule for the calls: active = hit-call score of the fitted dose curve at least 0.9, where 1 is the maximum; inactive = score below 0.9.

Aryl hydrocarbon receptor (Homo sapiens), sequence (P35869 whole entry, looked up): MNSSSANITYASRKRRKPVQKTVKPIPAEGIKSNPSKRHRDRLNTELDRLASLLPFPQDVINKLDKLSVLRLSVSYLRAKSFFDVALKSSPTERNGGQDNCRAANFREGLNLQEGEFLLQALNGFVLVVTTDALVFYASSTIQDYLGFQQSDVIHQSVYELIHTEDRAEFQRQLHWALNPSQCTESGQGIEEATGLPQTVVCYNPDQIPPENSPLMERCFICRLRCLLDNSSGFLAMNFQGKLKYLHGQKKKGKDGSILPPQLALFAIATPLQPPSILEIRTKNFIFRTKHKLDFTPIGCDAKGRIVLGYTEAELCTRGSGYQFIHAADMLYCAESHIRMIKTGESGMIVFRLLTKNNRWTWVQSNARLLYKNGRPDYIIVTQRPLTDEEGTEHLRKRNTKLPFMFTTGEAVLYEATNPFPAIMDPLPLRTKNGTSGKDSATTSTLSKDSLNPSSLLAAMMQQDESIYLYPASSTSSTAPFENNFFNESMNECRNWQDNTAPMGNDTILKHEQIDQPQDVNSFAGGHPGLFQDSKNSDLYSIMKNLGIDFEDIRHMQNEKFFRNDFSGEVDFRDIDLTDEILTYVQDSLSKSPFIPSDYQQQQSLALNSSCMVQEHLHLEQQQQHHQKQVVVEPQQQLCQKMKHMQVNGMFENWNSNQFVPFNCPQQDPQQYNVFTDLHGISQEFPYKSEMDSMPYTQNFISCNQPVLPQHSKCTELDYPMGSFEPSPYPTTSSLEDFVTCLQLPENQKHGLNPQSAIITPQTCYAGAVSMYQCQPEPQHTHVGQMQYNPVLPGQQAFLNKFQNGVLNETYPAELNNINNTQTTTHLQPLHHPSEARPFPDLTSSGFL

`COc1ccc(OC)c(N=Nc2c(O)ccc3ccccc23)c1`: the result in test [1], in test [2], in test [3], in [4], in [6] and in [7] was inactive. The compound was called inactive in test [8], in test [9], in [10], in test [11], in test [12] and in test [13]. In addition, the compound was called inactive in test [14], in [15], in test [16], in [17], in test [18] and in test [19]. In addition, the AC50 in test [5] is 0.51 µM (active).
In the case of `CCNCCO`, the result in test [1], in test [2], in [3], in test [4], in test [5] and in [6] was inactive. The compound was called inactive in test [7], in test [8], in test [9], in test [10], in test [11] and in [12]. Moreover, the call in test [13], in test [16], in test [17], in test [18] and in test [19] was inactive.
`[O-]n1ccccc1=S.[O-]n1ccccc1=S.[Zn+2]`: the compound was classed as inactive in [1], in test [2], in test [3], in test [4], in [5] and in test [6]. Besides, the compound was called inactive in [7], in test [8], in test [9], in test [11], in test [12] and in [14]. In addition, the compound was called inactive in test [15], in test [16] and in [18]. For the same compound, the AC50 in test [10] was 0.976 µM (active).
For the compound `C=C(C#N)C(=O)OCC`, the call in test [1], in test [3], in test [5], in test [6], in test [7] and in test [8] was inactive. The outcome in [9], in test [10], in test [11], in [12], in [13] and in [14] was inactive. In addition, the compound was called inactive in test [15], in test [16], in test [17] and in test [18]. Besides, the AC50 was 154 µM (active) in [2] and 158 µM (active) in test [4].
